We go through 100 compounds from PubChem BioAssay AID1460 (National Center for Advancing Translational Sciences (NCATS), 2008).

In all, about 270,000 compounds went through this assay and about 5,800 (2.1%) were called active. Where a call stands in place of a potency, no number is given. Inconclusive results (about 16%) are left out. This is one part of a sample in which actives are shown more often than they occur. The call rests on the fitted dose curve; in most records, active means well fitted inhibition curve with a large enough effect; inconclusive means small, poorly fitted or top-dose-only effect; inactive means flat fitted curve, though single readings scatter.
Potency means the concentration at half of the fitted maximal effect.

Sequence of Microtubule-associated protein tau (Homo sapiens) (P10636 561-689 P618L limits assumed): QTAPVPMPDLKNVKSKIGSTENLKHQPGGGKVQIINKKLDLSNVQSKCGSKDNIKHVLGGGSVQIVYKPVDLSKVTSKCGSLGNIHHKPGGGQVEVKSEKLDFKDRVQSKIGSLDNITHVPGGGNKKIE

This assay concerns the target Microtubule-associated protein tau (Homo sapiens) (UniProt P10636). In words: qHTS for Inhibitors of Tau Fibril Formation, Thioflavin T Binding. Further: nearly all actives have a fitted effect of over 55% in size. The conditions noted are these: recombinant tau K18 P301L (four-repeat tau fragment), heparin-induced fibrillization, ThT fluorescence; series mostly up to 57.4 µM. An outline of the steps: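 Heparin-induced fibrillization of the P301L-mutant K18 repeat-domain fragment of human tau was followed by ThT binding in quantitative high-throughput format.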
Consider `O=C(NC(=S)Nc1ccc(S(=O)(=O)Nc2ncccn2)cc1)c1cccc(Br)c1`, for which the Potency result was “inactive”. The value for `Cc1ccc2cccc(NC(=O)c3ccc(OC(C)C)cc3)c2n1` was “inactive”. For `Cc1cc(OCC(=O)Nc2ncn[nH]2)c(C)c(C)c1Br`, the Potency entry was “inactive”.

Regarding `COc1ccc(CNC(=O)CSc2n[nH]c(-c3ccc(F)cc3)n2)cc1`, the Potency entry is “inactive”. As for `COc1ccc2nc(Nc3nc4cc5c(cc4s3)OCCO5)sc2c1`, the Potency is 3.55 µM (active). Consider `CCOc1ccc2nc(NC(=O)c3cc([N+](=O)[O-])ccc3N3CCOCC3)sc2c1`, for which the Potency is 3.16 µM (active). The value for `CCOC(=O)c1c(C)nc2c(c1C)c(=O)oc1ccccc12` was “inactive”. For `O=C1/C(=C/c2ccc3c(c2)OCO3)CCC/C1=C\c1ccc2c(c1)OCO2`, the Potency is 3.98 µM (active). The value for `CCc1nnc2c3ccccc3nc(N3CCN(c4ccc(C)cc4C)CC3)n12` was “inactive”; that for `O=C(c1cccc(Br)c1)N1CCN(Cc2cc(=O)n3nc(-c4ccccc4)sc3n2)CC1` was “inactive”. The value for `Cc1nn(-c2ccc(F)cc2)c(-n2cccc2)c1C(=O)N1CCN(c2ccccc2)CC1` was “inactive”; that for `CCN1CCC(N(Cc2ccc(F)cc2)C(=O)Nc2cc(C)ccc2C)CC1` was “inactive”; that for `CCCN(CCC)S(=O)(=O)c1ccc(C(=O)Nc2sc3c(c2C(=O)OC)CCN(CC)C3)cc1` was “inactive”.

Take `COc1ccc(OC)c(CNC(=O)c2c3c(nc4ccccc24)C(=O)N(C2CCCCC2)C3)c1`: the Potency result is “inactive”. The value for `CCOc1ccccc1/C=c1\sc2nc(-c3ccco3)nn2c1=O` was 22.4 µM (active). The value for `c1ccc(Nc2n[nH]nc2-c2ccccc2)cc1` was “inactive”; that for `Cc1ccc(-c2nc(SCc3ccc(Br)cc3)n3[nH]c(=O)cc3n2)cc1` was “inactive”; that for `COC(=O)c1ccccc1NC(=O)C(Cc1ccccc1)N1Cc2ccccc2C1=O` (stereo not given) was “inactive”. The value for `Cc1ccc(Nc2nc(-c3ccc(O)cc3O)cs2)nc1` was 5.01 µM (active); that for `COc1cc(/C=N\Nc2nc(-c3cccs3)c(NC(C)=O)s2)ccc1O` was 15.8 µM (active); that for `CCC(=O)N1N=C(c2ccc(OC)cc2)CC1c1cn(-c2ccccc2)nc1-c1cccs1` (stereo not given) was “inactive”. Take `COc1ccc2c(c1)C(C)=CC(C)(C)N2C(=O)Nc1ccccc1`: the Potency was 28.2 µM (active).

In the case of `CCOc1cccc(CNC(=O)c2ccc(N3CCCC3)c(NC(=O)Nc3ccccc3CC)c2)c1`, the Potency result is “inactive”. The value for `Cc1ccc(CN2CCC(CNC(=O)c3cnn(-c4ccccc4Cl)c3C3CCN(C(=O)OC(C)(C)C)CC3)CC2)cc1` was “inactive”; that for `Oc1ccccc1/C=N/n1c(-c2cccs2)n[nH]c1=S` was “inactive”; that for `O=C(N/N=C/c1ccc(Cl)cc1)c1nc2ccc([N+](=O)[O-])cc2c(=O)[nH]1` was 15.8 µM (active). Regarding `O=C(CCCN1C(=O)/C(=C\c2ccccc2)SC1=S)Nc1ccccc1O`, the Potency result was “inactive”.

For the compound `O=C(Nc1ccccc1Cl)/C(Cl)=C(\Cl)S(=O)c1ccccc1` (stereo not given), the Potency is 2.82 µM (active).

On to `COc1ccc(N2C(=O)CS(=O)(=O)C23C(=O)N(Cc2ccc(C)cc2)c2ccccc23)cc1Cl` (stereo not given), for which the Potency result was “inactive”. Consider `COc1cccc(NC(=O)N(Cc2cn(C)c3ccccc23)C2CCCCCC2)c1`, for which the Potency entry was “inactive”. The value for `Cc1ccc2c(c1)c1c(c(=O)n(-c3ccccc3)c(=O)n1CC(=O)c1ccc(Cl)cc1)n2C` was “inactive”; that for `Cc1cccc(C2CC(=O)Oc3c2c(=O)n(C)c2ccccc32)c1` (stereo not given) was “inactive”. The value for `CCOC(=O)c1c(C)[nH]c(C)c1S(=O)(=O)N1CCCC(C(=O)NCc2ccccc2Cl)C1` (stereo not given) was “inactive”; that for `CCCOc1ccc(N2CC(C(=O)Nc3ccccn3)CC2=O)cc1` (stereo not given) was “inactive”.

In the case of `COc1ccccc1OCC(=O)Nc1nnc2n1CCS2`, the Potency entry is “inactive”. The value for `Cc1ccc(C(=O)Nc2nnc(-c3cccs3)s2)cc1C` was “inactive”; that for `O=C1CC(c2ccccc2)=NN1c1ccc([N+](=O)[O-])cc1` was 11.2 µM (active).

Turning to `C(=N/Nc1cc(N2CCOCC2)nc(N2CCOCC2)n1)/c1ccccc1`, the Potency result is “inactive”. The value for `CCc1ccc(NC(=O)C2CCCN2S(=O)(=O)c2ccc3nc(-c4ccccc4)[nH]c3c2)cc1` (stereo not given) was “inactive”; that for `O=C(CSCc1cnn(-c2ccccc2)c1-n1cccc1)NCc1ccc(Cl)cc1` was “inactive”; that for `Cc1ccc(-n2c(C)cc(/C=N\NC(=O)CC(=O)NC(C)C)c2C)cc1` was “inactive”. The value for `Cc1ccc2c(c1)N(C(=O)CCC(=O)NCc1ccccc1F)CC(C)O2` (stereo not given) was “inactive”.

Take `CCOc1ccc(/C=N/Nc2nncc(-c3ccccc3)n2)cc1OC`: the Potency is 2.24 µM (active). Turning to `Cc1cc(C(=O)COC(=O)C2CC2)c(C)n1-c1ccc(F)cc1`, the Potency result was “inactive”. For `Cc1cccc(CC(=O)Nc2cccc(-c3cn4cccnc4n3)c2)c1`, the Potency entry was “inactive”. As to `O=[N+]([O-])c1cccc(C2=NCCS2)c1`, the Potency result was “inactive”. On to `CCn1c(-c2cc(OC)ccc2OC)csc1=Nc1c(C)n(C)n(-c2ccccc2)c1=O`, for which the Potency result is “inactive”.

In the case of `COc1ccc(NC(=O)N2CCCn3nc(C)cc32)cc1OC`, the Potency result is “inactive”. Consider `O=C(CSc1nnc(-c2ccccc2F)o1)Nc1cccc(C(F)(F)F)c1`, for which the Potency entry was “inactive”. As to `Cc1ccc(Cl)cc1NC(=O)c1ccccn1`, the Potency entry is “inactive”. The value for `CC(CNC(=O)c1nnc(Cc2cccc(F)c2)o1)c1ccccc1` (stereo not given) was “inactive”; that for `CCN(CC)c1ccc(/C=N/NC(=O)c2cnccn2)c(O)c1` was 5.62 µM (active); that for `O=C(Nc1cccc([N+](=O)[O-])c1)Nc1ccc(Cl)cn1` was “inactive”. The value for `O=C(c1ccc(Cl)c([N+](=O)[O-])c1)N1CCN(c2ccccc2)CC1` was “inactive”; that for `CCn1cc2nc(SCc3ccccc3Cl)n(CCc3ccccc3)c(=O)c2n1` was “inactive”; that for `CC(C)c1ccc(Nc2nnc(SCC(=O)c3nnc(-c4ccccc4)o3)s2)cc1` was 17.8 µM (active). The value for `CC1CCN(c2ccc([N+](=O)[O-])cc2C(N)=O)CC1` was “inactive”; that for `Cc1cc(C)cc(NC(=O)c2cnc3sc(N4CCCC4)nn3c2=O)c1` was “inactive”.

As for `CCCCN=C1C([N+](=O)[O-])=CC=C2C1=NC1(CCCCC1)N2O`, the Potency was 8.91 µM (active). As for `Cc1cc(Nc2ccccc2)nc(N)n1`, the Potency result is “inactive”. The value for `Cc1ccc(Cn2c(=O)n(-c3ccc(C)cc3)c(=O)c3c2c2cc(C)ccc2n3C)cc1` was “inactive”. The value for `CC(C)C(=O)Nc1nc2c(s1)CC(C(C)(C)C)CC2` (stereo not given) was “inactive”; that for `CCN1/C(=C/c2ccc3ccc(C)cc3[n+]2CC)Sc2ccccc21` was “inactive”; that for `CCOc1ccc(OCC)c(NC(=O)CN(c2ccc(C)cc2)S(=O)(=O)c2c(C)n[nH]c2C)c1` was “inactive”. Take `Cc1cccc(C)c1Nc1c(-c2ccccc2O)nc2ncccn12`: the Potency entry was “inactive”. The value for `CC(=O)N1c2ccccc2CC1C(=O)N1CCN(c2ccc(F)cc2)CC1` (stereo not given) was “inactive”; that for `O=C(/C=C/c1ccc(Cl)c([N+](=O)[O-])c1)c1ccc(O)cc1` was 15.8 µM (active); that for `CCOC(=O)C1=NOC(Cn2cc(C(C)=O)c(=O)[nH]c2=O)C1` (stereo not given) was “inactive”.

Regarding `COc1ccccc1N1CCN(c2ccc(=O)n(CC(=O)NCc3ccc(OC(C)C)cc3)n2)CC1`, the Potency result is “inactive”.

Consider `Cc1ccc2nc(/C(C#N)=C/c3ccc(-c4ccc(C(=O)OC(C)C)cc4)o3)[nH]c2c1`, for which the Potency entry is “inactive”. The value for `CCOC(=O)c1c(NC(C)=O)c2c3c(sc2n1Cc1c(C)cc(C)cc1C)CCCC3` was “inactive”; that for `Cc1ccc(/C=C/C(=O)Nc2ccc([N+](=O)[O-])c(NC(=O)/C=C/c3ccc(C)o3)c2)o1` was 12.6 µM (active). `CCOC(=O)C1=C(C)NC(=O)NC1c1ccccc1` (stereo not given): the Potency entry was “inactive”. The value for `COc1ccc(N2CCN(S(=O)(=O)c3ccc(-c4coc(C)n4)cc3)CC2)cc1` was “inactive”. For `O=C(Nc1ccc(F)cc1F)c1cnn(-c2ccc(F)cc2)c1-n1cccc1`, the Potency result is “inactive”.

Consider `COc1cc(NC(=O)c2noc3c2CSc2ccccc2-3)cc(OC)c1OC`, for which the Potency result was “inactive”. The value for `COc1cc(CN(C(=O)c2ccccc2Br)c2ccccn2)cc(OC)c1OC` was “inactive”; that for `CN(C(=O)CSc1nnc(NC(=O)Nc2ccccc2)s1)c1ccccc1` was “inactive”. The value for `Cc1ccc(CNC(=O)Cn2c(=O)ccc3cc(S(=O)(=O)N4CCCC4)ccc32)cc1` was “inactive”. The value for `CNc1ccc(-c2nc(-c3ccccc3C)no2)cc1[N+](=O)[O-]` was “inactive”; that for `COC(=O)c1ccc2c(c1)N(CC(=O)Nc1ccc(C)c(C)c1)C(=O)c1ccccc1S2` was “inactive”; that for `CCOC(=O)c1c(-c2ccccc2)csc1NC(=S)NC(=O)c1ccccc1` was “inactive”.

As to `Cc1cc(/C=N/n2cnnc2)c(C)n1-c1cccc(C(=O)O)c1`, the Potency result was “inactive”.

For the compound `COc1ccc(-c2cc(C3CCN(c4ncccc4[N+](=O)[O-])CC3)[nH]n2)cc1`, the Potency is 8.91 µM (active).

`COc1cc(C(=O)NCCc2csc3nc(-c4ccccc4C)nn23)cc(OC)c1OC`: the Potency result was “inactive”. For the compound `N#C/C(=C/c1ccc(N2CCCCC2)o1)C(=O)NCCc1c[nH]c2ccccc12`, the Potency was 4.47 µM (active).

Turning to `COc1ccc(/C(O)=C2/C(=O)C(=O)N(c3nc(C)c(C)s3)C2c2ccco2)cc1` (stereo not given), the Potency result was “inactive”.

Turning to `Cc1ccc(NC(=O)c2oc3ccccc3c2NC(=O)Cc2cccs2)cc1`, the Potency result was “inactive”.

On to `C#CCOc1ccc(C2CC(=O)Nc3c2c(C)nn3-c2nc(C)cc(C)n2)cc1` (stereo not given), for which the Potency result is “inactive”. Consider `Cc1onc(-c2ccc(F)cc2F)c1C(=O)Nc1cccc(C(F)(F)F)c1`, for which the Potency result was “inactive”. The value for `CCOc1cccc(CC(=O)N2CCc3c([nH]c4ccccc34)C2c2ccc(OC)cc2)c1OCC` (stereo not given) was “inactive”. The value for `O=[N+]([O-])c1cc(-c2nc(-c3ccccc3)no2)ccc1NCc1ccco1` was “inactive”.

Regarding `O=C(NC(Nc1nc2ccc([N+](=O)[O-])cc2s1)(C(F)(F)F)C(F)(F)F)c1ccccc1`, the Potency result is “inactive”. The value for `Cn1c(=O)n(Cc2c(F)cccc2Cl)c(=O)c2c1nc1n2CCN1c1ccc(F)cc1` was “inactive”. `COc1ccccc1NC(=O)C1=C(C)NC2=C(C(=O)CCC2)C1c1ccc(C)o1` (stereo not given): the Potency result is “inactive”. The value for `O=C(CSc1nnc(-c2ccncc2)n1-c1ccccc1)Nc1ccc(Cl)c(Cl)c1` was “inactive”; that for `CC1=C(C(=O)Nc2ccccc2)C(c2ccco2)C(C#N)=C(SCC(N)=O)N1` (stereo not given) was “inactive”; that for `Oc1ccc(/C=N/Nc2nc(-c3ccccc3F)nc3ccccc23)c(O)c1` was 4.47 µM (active). The value for `CCc1ccccc1NC(=O)Cn1c(=O)n(CC2CCC(C(=O)NCCc3ccccc3)CC2)c(=O)c2ccccc21` (stereo not given) was “inactive”. The value for `Cc1cccc(NC(=O)N2CCC(CN3CCc4ccccc4C3)CC2)c1C` was “inactive”.
